Measurements from PubChem BioAssay AID720526 (National Center for Advancing Translational Sciences (NCATS), 2013).
Results filed as inconclusive are left out. Values without a mark were called inactive. Active and inactive are the calls of the source. Calls come from the whole dose curve; as a rule, active = well fitted activation curve with a large enough effect; inconclusive = small, poorly fitted or top-dose-only effect; inactive = no such curve, though single readings can be large or run the other way.

Test: qHTS Assay for NPC1 Promoter Activators: Hit Validation Using Renila Luciferase Read-Out for NPC1; for activity change, positive = activation: % of control where 0% means no effect
Conditions: Huh7 NPC1 promoter-luciferase reporter, luminescence, 24 h; series mostly up to 76.9 µM; activity change, positive = activation: at the top concentration
How it was run: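 Luciferase reporter read-out: promoter activation measured by luminescence after 10 min with detection reagent at room temperature. Cells were Huh7 with a stable NPC promoter-luciferase construct, treated 24 h at 37 deg C.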
Potency is the fitted concentration of half-maximal effect.

| Compound | activity change, positive = activation | Potency |
| --- | --- | --- |
| O=C(Nc1nc2ccc(F)cc2s1)c1ccc(N2CCCC2=O)cc1 | -20.4% |  |
| O=C(CSc1nnc(-c2csc3c2CCCC3)o1)Nc1ccccc1 | -80.6% |  |
| CCOC(=O)c1ccc(NC(=O)Oc2cc(C)c(Cl)cc2C(C)C)cc1 | -15.9% |  |
| Cc1nn(CCCC(=O)NCc2ccc(F)cc2)c(C)c1[N+](=O)[O-] | -8.33% |  |
| O=C(Nc1ccc(-c2nc3cccnc3s2)cc1)c1ccc(Cl)nc1 | 1.87% |  |
| CCN(C(=O)COC(=O)c1ccc(C=O)cc1)c1c(N)n(Cc2ccccc2)c(=O)[nH]c1=O | 2.21% |  |
| CCOc1cc(C(=O)N=c2sccn2C)ccc1OC(F)F | -3.64% |  |
| CC(=O)NC(CCCN1C(=O)c2ccccc2C1=O)c1nnn(C)n1 (stereo not drawn) | -17.1% |  |
| O=C(CSc1nnc(-c2ccccc2)o1)Nc1ccccc1F | -0.801% |  |
| CC(C)CC(=O)N1CCN(c2ccc(NC(=O)c3ccco3)cc2)CC1 | 9.56% |  |
| Cc1nc(-c2ccc(S(=O)(=O)Oc3ccc(Cl)cc3Cl)s2)cs1 | -47.3% |  |
| Fc1ccc(-c2nc3nc4ccccc4nc3n2Cc2ccco2)cc1 | -99.6% |  |
| Cc1ccc(N(O)C(=O)NCCCCNC(=O)N(O)c2ccc(C)cc2)cc1 | 4.31% |  |
| CCOC(=O)c1csc(COc2ccc(OC)cc2)n1 | -7.41% |  |
| COc1ccc(C(c2nnnn2CCc2ccccc2)N2CCN(C3CCCC3)CC2)cc1 (stereo not drawn) |  | 13 µM (active) |
| O=C(CSc1nnc(-c2ccc([N+](=O)[O-])cc2)o1)Nc1ccccn1 | -72.1% |  |
| Cc1cc(C)c2c(N)c(C(=O)Nc3ccc([N+](=O)[O-])cc3)sc2n1 | -16.2% |  |
| COc1ccccc1OCCCC(=O)NCc1ccco1 | 6.95% |  |
| COC(=O)c1cn(NC(=O)C2CCCCC2)c(=O)c2ccccc12 | 8.18% |  |

| Compound | activity change, positive = activation | Potency |
| --- | --- | --- |
| Cc1ccc(C(=O)Nc2nnc(S(=O)(=O)N3CCOCC3)s2)cc1 | 4.97% |  |
| COCCNC(=O)C1CCC(CNS(=O)(=O)c2ccc(F)cc2)CC1 (stereo not drawn) | 0.674% |  |
| CCOC(=O)CSc1nc2cc(C)ccc2cc1C#N | -34.8% |  |
| COc1ccc(NC(=O)Nc2ccc(Cc3ccncc3)cc2)cc1OC | -56.6% |  |
| NCCOc1ccccc1-c1ccccc1 | -17% |  |
| COCc1cc(C)nc(N/N=C/c2ccc(-c3ccc(Cl)cc3[N+](=O)[O-])o2)c1C#N | 14.9% |  |
| COCCSc1ncnc2c1oc1nc3c(cc12)COC(C)(C)C3 | -7.48% |  |
| Cc1ccc(NC(=O)c2cccc(N3C(=O)CCC3=O)c2)nc1 | -4.36% |  |
| CCC(=O)NC(=S)Nc1ccc(N2CCOCC2)cc1 | 14.4% |  |
| O=S(=O)(c1cccs1)N1CCN(c2ncccn2)CC1 | -0.337% |  |
| CC(C)(C)NC(=S)NNC(=O)c1ccc2ncccc2c1 | -37.5% |  |
| Cc1ccc(NC(=O)COC(=O)C2C3CC4OC(=O)C2C4C3)cc1Cl (stereo not drawn) | -9.24% |  |
| Cc1ccc(C(=O)NC2CCN(CC(=O)Nc3c(C)cc(C)cc3C)CC2)cc1 | -9.61% |  |
| O=C(CCN1C(=O)c2ccccc2C1=O)Nc1ccc(-c2nc3ccccc3s2)cc1 | -38% |  |
| O=C(CCCOc1ccc(Cl)cc1)N1CCCCC1 | -10.6% |  |
| CCOC(=O)c1ccccc1NC(=O)CSc1nnc(Cc2cccn2C)n1-c1ccc(F)cc1 |  | 46.3 µM (active) |
| CCCN(CCC)CCCNC(=O)c1cc2cc3ccc(Cl)cc3nc2o1 | -34% |  |
| O=[N+]([O-])c1cnccc1Nc1ccc(F)cc1 | -10.4% |  |
| CCN(CC(=O)N(CC(C)C)c1c(N)n(CC(C)C)c(=O)[nH]c1=O)Cc1nc2ccccc2c(=O)[nH]1 | -7.95% |  |
